Assay [1] can be described thus: BSK_4H_Eotaxin3: BioMAP Diversity Plus: 4H Assay for Eotaxin 3 Biomarker Activity (AID 2283000).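 Further: CCL26 protein level quantified by ELISA in parallel with SRB cytotoxicity check.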 The conditions noted are these: primary human endothelial cells (HUVEC); actives raise or lower the signal. The method in brief: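 HUVEC, 24 h post-dose, ELISA for Eotaxin-3/CCL26. Gain or loss of signal fitted bidirectionally vs DMSO baseline.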
Assay [2] has as its target human Peroxisome Proliferator-activated Receptor alpha (PPARa), PPARA (gene 5465) (UniProt Q07869). Kind of assay: ATG_PPARa_TRANS: Attagene TRANS-FACTORIAL HepG2 Assay for human Peroxisome Proliferator-activated Receptor alpha (PPARa) (AID 2283001; active means hit-call score of the fitted dose curve at least 0.9, where 1 is the maximum). Put shortly: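 Reporter transcripts from GAL4-UAS units in transfected HepG2 were quantified 24 h after dosing. Detection used reverse transcription, PCR, fluorescent primer extension and capillary electrophoresis, with DMSO as baseline.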

Read-out in assay [3]: Intercellular Adhesion Molecule 1 (ICAM1), ICAM1 (gene 3383)
Nature of the assay: BSK_3C_ICAM1: BioMAP Diversity Plus: 3C Assay for Intercellular Adhesion Molecule 1 (ICAM1) Biomarker Activity (AID 2283003). The settings on record: primary human endothelial cells (HUVEC); actives raise or lower the signal. The method in brief: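 Human vascular endothelial primary cells, 3C conditions, 24 h treatment. ICAM-1 by ELISA.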

In assay [4] the target is human Retinoic Acid Receptor beta (RARb), RARB (gene 5915) (UniProt P10826). Nature of the assay: ATG_RARb_TRANS: Attagene TRANS-FACTORIAL HepG2 Assay for human Retinoic Acid Receptor beta (AID 2283004; active means hit-call score of the fitted dose curve at least 0.9, where 1 is the maximum). Put shortly:
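HepG2 cells transiently transfected with multiplexed GAL4-UAS reporter units expressing chimeric NR–Gal4 fusions; 24 h compound exposure. Reporter mRNA quantified by RT-PCR, 6-FAM labelling, HpaI digestion and capillary electrophoresis; gain-of-signal fitted against DMSO baseline.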

A short description of assay [5]: BSK_3C_Proliferation: Cell Proliferation Assessment in the BioMAP Diversity Plus: 3C Assay (AID 2283006).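 On AC50: potency may reflect either rise or fall in cell number versus DMSO.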 The conditions noted are these: primary human endothelial cells (HUVEC). Put shortly:
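Proliferation of human vascular endothelial primary cells after 48 h dosing, quantified as SRB-stained protein at 560 nm relative to DMSO.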

Assay [6] concerns the target Peroxisome proliferator-activated receptor gamma (Homo sapiens) (UniProt P37231). Nature of the assay: ATG_PPARg_TRANS: Attagene TRANS-FACTORIAL HepG2 Assay for human Peroxisome Proliferator-activated Receptor-gamma (PPARg) (AID 2283007; active means hit-call score of the fitted dose curve at least 0.9, where 1 is the maximum). Put shortly: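 Twenty-four hours after chemical dosing of transiently transfected HepG2 cells, isolated RNA was converted to cDNA, reporter sequences amplified and 6-FAM-labelled, then HpaI-digested and analysed by capillary electrophoresis. Signal increase against DMSO was fitted.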

Assay [7] has as its target Nuclear receptor subfamily 1 group I member 2 (Homo sapiens) (UniProt O75469). Nature of the assay: ATG_PXR_TRANS: Attagene TRANS-FACTORIAL HepG2 Assay for human Pregnane X Receptor (PXR) (AID 2283008; active means hit-call score of the fitted dose curve at least 0.9, where 1 is the maximum). The method in brief: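 HepG2 cells transiently transfected with GAL4-UAS reporter units and PXR-Gal4 chimera, exposed 24 h. Reporter mRNA quantified by RT-PCR, fluorescent labelling, HpaI digestion and capillary electrophoresis; gain of signal vs DMSO.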

Assay [8] deals with human Retinoic Acid Receptor gamma (RARg), RARG (gene 5916) (UniProt P13631). Kind of assay: ATG_RARg_TRANS: Attagene TRANS-FACTORIAL HepG2 Assay for human Retinoic Acid Receptor gamma (RARg) (AID 2283009; active means hit-call score of the fitted dose curve at least 0.9, where 1 is the maximum). Put shortly: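 HepG2, RARg-GAL4 TRANS system, 24 h exposure; reporter mRNA by RT-PCR + CE fluorescence; increase over DMSO.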
Sequence of human Retinoic Acid Receptor gamma (RARg), RARG (gene 5916) (P13631 whole entry, looked up, the tested form may be a part): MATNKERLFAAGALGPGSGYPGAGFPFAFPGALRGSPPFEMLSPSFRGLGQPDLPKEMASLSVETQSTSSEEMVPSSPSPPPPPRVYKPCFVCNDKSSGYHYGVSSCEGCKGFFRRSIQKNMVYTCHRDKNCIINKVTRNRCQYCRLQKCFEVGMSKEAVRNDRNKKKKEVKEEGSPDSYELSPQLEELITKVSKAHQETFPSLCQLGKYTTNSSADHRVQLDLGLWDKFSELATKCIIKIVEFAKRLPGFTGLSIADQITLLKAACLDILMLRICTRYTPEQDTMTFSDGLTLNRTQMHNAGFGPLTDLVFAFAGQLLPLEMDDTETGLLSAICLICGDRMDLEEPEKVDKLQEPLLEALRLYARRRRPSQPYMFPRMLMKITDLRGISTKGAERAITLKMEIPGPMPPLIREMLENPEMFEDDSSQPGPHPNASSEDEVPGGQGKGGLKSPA
Assay [9] addresses human RAR-related Orphan Receptor gamma (RORg), RORC (gene 6097) (UniProt P51449). Kind of assay: ATG_RORg_TRANS: Attagene TRANS-FACTORIAL HepG2 Assay for human RAR-related Orphan Receptor gamma (RORg) (AID 2283011; active means hit-call score of the fitted dose curve at least 0.9, where 1 is the maximum). Put shortly:
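Readout: reporter transcript induction (RT-PCR, fluorescent primer extension, capillary electrophoresis) after 24 h compound exposure of transiently transfected HepG2 cells carrying a RORg-Gal4 chimera and GAL4-UAS reporters; DMSO served as baseline, with increasing signal fitted.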

In assay [10] the target is Retinoic acid receptor RXR-alpha (Homo sapiens) (UniProt P19793). Kind of assay: ATG_RXRa_TRANS: Attagene TRANS-FACTORIAL HepG2 Assay for human Retinoid X Receptor alpha (RXRa) (AID 2283012; active means hit-call score of the fitted dose curve at least 0.9, where 1 is the maximum). Put shortly: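 Cells (HepG2) carried transiently transfected GAL4-responsive reporter units. Following a 24 h chemical incubation, reporter mRNA induction was read via RT-PCR fragment analysis; DMSO served as negative control and baseline.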
Sequence of Retinoic acid receptor RXR-alpha (Homo sapiens) (P19793 whole entry, looked up, the tested form may be a part): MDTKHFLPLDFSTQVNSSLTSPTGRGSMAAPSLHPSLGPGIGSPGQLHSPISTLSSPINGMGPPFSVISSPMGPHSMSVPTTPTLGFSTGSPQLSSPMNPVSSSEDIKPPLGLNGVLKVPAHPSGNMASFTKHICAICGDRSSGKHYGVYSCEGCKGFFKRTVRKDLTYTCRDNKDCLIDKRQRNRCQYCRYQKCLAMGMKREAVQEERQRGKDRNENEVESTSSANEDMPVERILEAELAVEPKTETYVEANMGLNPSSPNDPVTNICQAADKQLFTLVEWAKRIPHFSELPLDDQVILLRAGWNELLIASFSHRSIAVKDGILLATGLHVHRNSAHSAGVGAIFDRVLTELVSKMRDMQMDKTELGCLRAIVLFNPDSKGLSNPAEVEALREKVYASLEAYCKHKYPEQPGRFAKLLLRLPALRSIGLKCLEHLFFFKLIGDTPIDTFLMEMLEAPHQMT

The target of assay [11] is human Retinoid X Receptor beta (RXRb), RXRB (gene 6257) (UniProt P28702). Nature of the assay: ATG_RXRb_TRANS: Attagene TRANS-FACTORIAL HepG2 Assay for human Retinoid X Receptor beta (RXRb) (AID 2283013; active means hit-call score of the fitted dose curve at least 0.9, where 1 is the maximum). Put shortly:
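Multiplexed TRANS reporter assay in HepG2; 24 h dosing; reporter mRNA by RT-PCR/CE fluorescence; gain-of-signal relative to DMSO.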

Read-out in assay [12]: E-selectin (Homo sapiens) (UniProt P16581)
Nature of the assay: BSK_3C_Eselectin: BioMAP Diversity Plus: 3C Assay for Eselectin Biomarker Activity (AID 2283015).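 Further: cell surface E-selectin protein quantified by ELISA 24 h after dosing.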 The settings on record: primary human endothelial cells (HUVEC); actives raise or lower the signal. The method in brief: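 Primary human umbilical vein endothelial cells (3C system) were dosed with chemical and cell-surface E-selectin measured by ELISA 24 h later. Bidirectional curve fitting used DMSO as negative control and baseline.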

Read-out in assay [13]: Interleukin-1 alpha (IL1a), IL1A (gene 3552)
Nature of the assay: BSK_BE3C_IL1a: BioMAP Diversity Plus: BE3C Assay for Interleukin-1 alpha (IL1a) Biomarker Activity (AID 2283016). The settings on record: primary human bronchial epithelial cells; actives raise or lower the signal. Put shortly:
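Cultures of primary human bronchial epithelial cells receive test chemical. After 24 h, IL-1a is quantified by ELISA, while parallel wells are fixed in TCA and SRB-stained for total protein. Changes in either direction are fitted relative to DMSO.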

Read-out in assay [14]: Monocyte Chemoattractant Protein-1 (MCP1), CCL2 (gene 6347)
Nature of the assay: BSK_3C_MCP1: BioMAP Diversity Plus: 3C Assay for Monocyte Chemoattractant Protein-1 (MCP1) Biomarker Activity (AID 2283017). The conditions noted are these: primary human endothelial cells (HUVEC); actives raise or lower the signal. The method in brief: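 Primary human umbilical vein endothelial cells (3C system) were exposed to test chemical for 24 h, after which MCP-1 was quantified by ELISA. Activity was fitted bidirectionally against DMSO as negative control and baseline.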

Read-out in assay [15]: Monocyte Chemoattractant Protein-1 (MCP1), CCL2 (gene 6347)
Kind of assay: BSK_4H_MCP1: BioMAP Diversity Plus: 4H Assay for Monocyte Chemoattractant Protein-1 (MCP1) Biomarker Activity (AID 2283018). The conditions noted are these: primary human endothelial cells (HUVEC); actives raise or lower the signal. The method in brief:
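Readout: MCP-1 ELISA on compound-treated HUVEC, sampled 24 h post-dosing. Baseline and negative control DMSO; bidirectional fit. Overt toxicity checked alongside by sulforhodamine B protein staining at time of biomarker measurement.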

Read-out in assay [16]: Human Leukocyte Antigen - DR isotype (HLADR), HLA-DRA (gene 3122)
Nature of the assay: BSK_3C_HLADR: BioMAP Diversity Plus: 3C Assay for Human Leukocyte Antigen - DR isotype (HLADR) Biomarker Activity (AID 2283019). The conditions noted are these: primary human endothelial cells (HUVEC); actives raise or lower the signal. Put shortly: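 Primary human umbilical vein endothelial cells (3C system) were dosed with compound and cell-surface HLA-DR was quantified by ELISA at 24 h. Activity was fitted bidirectionally against DMSO as negative control and baseline.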

Read-out in assay [17]: Interleukin-8 (IL8), CXCL8 (gene 3576)
Kind of assay: BSK_3C_IL8: BioMAP Diversity Plus: 3C Assay for Interleukin-8 (IL8) Biomarker Activity (AID 2283020). The conditions noted are these: primary human endothelial cells (HUVEC); actives raise or lower the signal. The method in brief:
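Human vascular endothelial cells (umbilical vein) in the 3C system; IL-8 level detected by ELISA at 24 h post-dose, with DMSO as baseline.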

The target in assay [18] is human Peroxisome Proliferator-activated Receptor delta (PPARd), PPARD (gene 5467) (UniProt Q03181). Nature of the assay: ATG_PPARd_TRANS: Attagene TRANS-FACTORIAL HepG2 Assay for human Peroxisome Proliferator-activated Receptor delta (PPARd) (AID 2283002; active means hit-call score of the fitted dose curve at least 0.9, where 1 is the maximum). Put shortly: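 Transient HepG2 transfection (multiple GAL4-UAS RTUs, chimeric receptor-Gal4); 24 h dosing; total RNA → oligo(dT) RT → PCR → 6-FAM primer extension → HpaI cut → CE. Positive direction vs DMSO.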
Sequence of human Peroxisome Proliferator-activated Receptor delta (PPARd), PPARD (gene 5467) (Q03181 whole entry, looked up, the tested form may be a part): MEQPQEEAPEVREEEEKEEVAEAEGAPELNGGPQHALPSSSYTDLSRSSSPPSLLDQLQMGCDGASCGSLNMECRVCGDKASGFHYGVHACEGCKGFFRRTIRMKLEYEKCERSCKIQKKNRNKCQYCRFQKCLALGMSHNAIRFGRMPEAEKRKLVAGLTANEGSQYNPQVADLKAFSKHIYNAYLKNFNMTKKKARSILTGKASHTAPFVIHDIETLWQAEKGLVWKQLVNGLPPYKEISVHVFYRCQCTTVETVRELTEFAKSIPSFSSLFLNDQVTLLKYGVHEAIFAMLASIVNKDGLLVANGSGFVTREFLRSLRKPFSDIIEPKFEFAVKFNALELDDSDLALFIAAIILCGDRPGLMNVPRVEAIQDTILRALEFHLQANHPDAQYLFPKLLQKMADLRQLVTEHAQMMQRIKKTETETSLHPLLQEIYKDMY

Assay [19] has as its target human Thyroid Receptor alpha (THRa1), THRA (gene 7067) (UniProt P10827). Kind of assay: ATG_THRa1_TRANS: Attagene TRANS-FACTORIAL HepG2 Assay for human Thyroid Receptor alpha (THRa1) (AID 2283014; active means hit-call score of the fitted dose curve at least 0.9, where 1 is the maximum). Put shortly:
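HepG2 cells transiently transfected with multiplexed GAL4-UAS reporter units for exogenous chimeric THRa1-Gal4; reporter mRNA measured 24 h after dosing by RT-PCR, 6-FAM labelling, HpaI digestion and capillary electrophoresis. Gain-of-signal fitted versus DMSO baseline.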

The target of assay [20] is human RAR-related Orphan Receptor beta (RORb), RORB (gene 6096) (UniProt Q92753). Nature of the assay: ATG_RORb_TRANS: Attagene TRANS-FACTORIAL HepG2 Assay for human RAR-related Orphan Receptor beta (RORb) (AID 2283010; active means hit-call score of the fitted dose curve at least 0.9, where 1 is the maximum). The method in brief: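 In this TRANS-format test, human HepG2 cells express chimeric NR-Gal4 fusion proteins driving GAL4-UAS reporters. After 24 h dosing, reporter transcripts are measured by fluorescent RT-PCR/capillary electrophoresis, with DMSO as negative control.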
Sequence of human RAR-related Orphan Receptor beta (RORb), RORB (gene 6096) (Q92753 whole entry, looked up, the tested form may be a part): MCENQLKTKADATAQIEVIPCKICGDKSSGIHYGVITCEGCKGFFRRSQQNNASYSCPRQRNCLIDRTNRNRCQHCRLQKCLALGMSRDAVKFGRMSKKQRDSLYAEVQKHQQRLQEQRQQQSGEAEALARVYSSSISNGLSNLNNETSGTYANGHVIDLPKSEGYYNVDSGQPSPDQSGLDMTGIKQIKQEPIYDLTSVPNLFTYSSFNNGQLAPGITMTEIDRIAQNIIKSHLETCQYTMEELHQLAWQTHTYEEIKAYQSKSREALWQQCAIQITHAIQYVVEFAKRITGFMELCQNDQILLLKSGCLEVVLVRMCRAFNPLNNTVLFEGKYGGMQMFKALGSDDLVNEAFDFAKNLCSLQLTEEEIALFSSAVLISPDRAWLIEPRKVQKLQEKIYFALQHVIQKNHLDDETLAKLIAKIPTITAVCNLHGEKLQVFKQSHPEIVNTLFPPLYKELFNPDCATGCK

We go through seven compounds from PubChem BioAssay (EPA / NIEHS).

Records with an inconclusive call do not appear. Activity calls are given as the source filed them. How the source made its calls, unless noted: active means hit-call score of the fitted dose curve at least 0.9, where 1 is the maximum; inactive means score below 0.9.

Sequence of Peroxisome proliferator-activated receptor gamma (Homo sapiens) (P37231 whole entry, looked up): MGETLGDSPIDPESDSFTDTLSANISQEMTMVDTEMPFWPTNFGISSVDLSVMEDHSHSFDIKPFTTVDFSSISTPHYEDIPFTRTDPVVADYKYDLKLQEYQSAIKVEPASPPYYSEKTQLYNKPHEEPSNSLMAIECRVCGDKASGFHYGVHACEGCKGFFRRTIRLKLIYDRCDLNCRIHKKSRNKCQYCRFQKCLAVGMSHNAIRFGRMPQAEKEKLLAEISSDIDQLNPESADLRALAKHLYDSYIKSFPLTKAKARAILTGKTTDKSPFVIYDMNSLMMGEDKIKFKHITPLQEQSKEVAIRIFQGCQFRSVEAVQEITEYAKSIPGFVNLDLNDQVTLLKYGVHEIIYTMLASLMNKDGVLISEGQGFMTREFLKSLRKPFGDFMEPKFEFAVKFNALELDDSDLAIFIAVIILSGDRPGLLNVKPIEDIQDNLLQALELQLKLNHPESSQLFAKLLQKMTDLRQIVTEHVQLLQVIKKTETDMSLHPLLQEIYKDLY
Sequence of E-selectin (Homo sapiens) (P16581 whole entry, looked up): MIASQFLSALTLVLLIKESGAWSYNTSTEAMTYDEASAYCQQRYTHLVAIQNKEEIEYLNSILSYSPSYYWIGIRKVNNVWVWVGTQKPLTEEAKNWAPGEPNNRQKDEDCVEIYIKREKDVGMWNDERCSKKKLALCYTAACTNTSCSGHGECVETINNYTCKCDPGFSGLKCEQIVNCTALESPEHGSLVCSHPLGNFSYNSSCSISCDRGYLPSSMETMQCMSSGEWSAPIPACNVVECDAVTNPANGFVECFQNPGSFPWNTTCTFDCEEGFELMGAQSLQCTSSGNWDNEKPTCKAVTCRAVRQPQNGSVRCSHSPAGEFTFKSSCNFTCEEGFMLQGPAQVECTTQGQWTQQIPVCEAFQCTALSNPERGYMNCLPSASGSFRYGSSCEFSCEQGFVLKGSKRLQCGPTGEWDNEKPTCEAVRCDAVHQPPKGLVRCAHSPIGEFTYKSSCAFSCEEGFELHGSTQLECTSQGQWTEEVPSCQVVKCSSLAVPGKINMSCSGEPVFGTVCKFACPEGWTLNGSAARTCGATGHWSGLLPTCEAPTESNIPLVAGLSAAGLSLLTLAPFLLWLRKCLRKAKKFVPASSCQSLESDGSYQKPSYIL
Sequence of human RAR-related Orphan Receptor gamma (RORg), RORC (gene 6097) (P51449 whole entry, looked up, the tested form may be a part): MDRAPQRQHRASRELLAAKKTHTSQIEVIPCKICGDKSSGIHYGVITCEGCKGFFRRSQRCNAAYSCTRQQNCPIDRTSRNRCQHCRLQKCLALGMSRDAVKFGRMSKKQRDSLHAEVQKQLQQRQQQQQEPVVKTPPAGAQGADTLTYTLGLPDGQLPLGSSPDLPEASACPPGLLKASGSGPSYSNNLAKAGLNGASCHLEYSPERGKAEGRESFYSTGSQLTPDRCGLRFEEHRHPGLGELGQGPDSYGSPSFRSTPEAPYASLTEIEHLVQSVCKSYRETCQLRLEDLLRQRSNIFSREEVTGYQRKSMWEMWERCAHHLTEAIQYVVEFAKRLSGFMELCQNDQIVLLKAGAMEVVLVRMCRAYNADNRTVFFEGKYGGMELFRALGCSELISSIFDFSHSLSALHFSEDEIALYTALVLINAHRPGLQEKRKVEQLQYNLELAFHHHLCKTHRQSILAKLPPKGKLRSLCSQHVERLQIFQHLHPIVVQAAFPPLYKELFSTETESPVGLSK
Sequence of Nuclear receptor subfamily 1 group I member 2 (Homo sapiens) (O75469 whole entry, looked up, the tested form may be a part): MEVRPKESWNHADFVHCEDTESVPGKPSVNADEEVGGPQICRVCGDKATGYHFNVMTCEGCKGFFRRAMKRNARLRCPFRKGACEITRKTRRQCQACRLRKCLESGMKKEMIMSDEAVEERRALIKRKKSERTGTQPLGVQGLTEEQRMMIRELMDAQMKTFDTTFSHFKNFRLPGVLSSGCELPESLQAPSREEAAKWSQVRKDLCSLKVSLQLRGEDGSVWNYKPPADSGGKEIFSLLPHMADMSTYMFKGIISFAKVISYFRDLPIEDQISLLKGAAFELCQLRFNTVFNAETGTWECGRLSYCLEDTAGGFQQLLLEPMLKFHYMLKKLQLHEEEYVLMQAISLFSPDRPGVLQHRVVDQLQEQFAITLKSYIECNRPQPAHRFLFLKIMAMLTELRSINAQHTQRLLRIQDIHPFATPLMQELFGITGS
Sequence of human Retinoid X Receptor beta (RXRb), RXRB (gene 6257) (P28702 whole entry, looked up): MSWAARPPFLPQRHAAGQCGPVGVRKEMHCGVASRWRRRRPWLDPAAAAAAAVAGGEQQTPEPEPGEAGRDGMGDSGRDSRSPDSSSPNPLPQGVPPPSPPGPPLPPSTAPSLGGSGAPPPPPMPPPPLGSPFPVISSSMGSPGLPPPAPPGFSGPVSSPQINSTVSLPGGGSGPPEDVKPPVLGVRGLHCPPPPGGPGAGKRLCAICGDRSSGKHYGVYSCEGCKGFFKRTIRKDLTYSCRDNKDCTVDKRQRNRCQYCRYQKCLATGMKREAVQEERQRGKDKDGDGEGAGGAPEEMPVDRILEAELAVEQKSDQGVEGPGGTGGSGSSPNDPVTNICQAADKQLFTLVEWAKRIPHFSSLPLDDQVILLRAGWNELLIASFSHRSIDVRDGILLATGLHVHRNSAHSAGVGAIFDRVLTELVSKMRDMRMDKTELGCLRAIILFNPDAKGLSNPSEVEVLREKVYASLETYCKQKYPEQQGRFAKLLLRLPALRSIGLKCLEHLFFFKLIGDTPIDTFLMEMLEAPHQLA
Sequence of human Thyroid Receptor alpha (THRa1), THRA (gene 7067) (P10827 whole entry, looked up, the tested form may be a part): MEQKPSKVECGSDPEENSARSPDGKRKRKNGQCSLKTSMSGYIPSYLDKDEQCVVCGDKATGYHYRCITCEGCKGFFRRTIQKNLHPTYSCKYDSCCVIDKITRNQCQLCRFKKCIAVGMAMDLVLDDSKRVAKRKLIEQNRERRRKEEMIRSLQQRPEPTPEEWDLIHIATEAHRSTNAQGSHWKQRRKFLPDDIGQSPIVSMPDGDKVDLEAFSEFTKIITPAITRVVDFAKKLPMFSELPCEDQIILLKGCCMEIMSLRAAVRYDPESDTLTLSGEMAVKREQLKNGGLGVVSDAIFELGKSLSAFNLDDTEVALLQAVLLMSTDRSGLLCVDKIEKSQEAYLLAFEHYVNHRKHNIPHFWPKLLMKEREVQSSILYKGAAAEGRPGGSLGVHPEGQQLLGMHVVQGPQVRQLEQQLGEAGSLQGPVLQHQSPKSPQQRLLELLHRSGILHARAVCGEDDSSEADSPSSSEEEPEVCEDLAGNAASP

By AC50 is commonly meant the concentration giving half of the maximal activity seen. On to `CSc1nc(NC(C)C)nc(NC(C)C)n1`, for which the result in assay [1], in assay [2], in [3], in assay [4], in [5] and in assay [8] was inactive. For the same compound, the compound was called inactive in assay [9], in [10], in assay [11], in [12], in [13] and in [14]. The outcome in assay [15], in assay [16] and in assay [17] was inactive. The AC50 in assay [6] is 47.6 µM (active); in [7] it was 18.4 µM (active).
As for `CCOP(=S)(OCC)SCCSCC`, the outcome in [1], in assay [2], in assay [18], in assay [3], in [4] and in assay [5] was inactive. Also, the compound was called inactive in [6], in assay [7], in [10], in [11], in [19] and in assay [12]. The outcome in [13], in [14], in assay [15], in assay [16] and in [17] was inactive.
In the case of `CC(C1CC1)C(O)(Cn1cncn1)c1ccc(Cl)cc1` (stereo not drawn), the result in assay [1], in assay [2], in assay [18], in assay [3], in assay [4] and in assay [5] was inactive. In addition, the compound was classed as inactive in assay [6], in assay [7], in assay [8], in assay [20], in [9] and in assay [10]. In addition, the compound was called inactive in assay [11], in assay [12], in assay [13], in [14], in assay [15] and in assay [16]. Moreover, the result in [17] was inactive.
In the case of `C[Si](Cn1cncn1)(c1ccc(F)cc1)c1ccc(F)cc1`, the outcome in [1], in assay [2], in assay [18], in assay [3], in assay [5] and in assay [7] was inactive. The result in [10], in assay [11], in assay [12], in assay [13], in assay [14] and in [15] was inactive. Besides, the result in assay [16] and in [17] was inactive. Also, in [6], the concentration at half-maximal activity (AC50) is 48.5 µM (active).
Take `CCOC(=O)COc1cc(-c2nn(C)c(OC(F)F)c2Cl)c(F)cc1Cl`: the outcome in [1], in assay [2], in assay [18], in [3], in [4] and in [6] was inactive. Further, the compound was classed as inactive in [8], in assay [9], in assay [10], in assay [11], in assay [19] and in [12]. Also, the result in [13], in [14], in assay [16] and in assay [17] was inactive. For the same compound, the AC50 in assay [5] is 15.5 µM (active); in assay [7], 29.6 µM (active); in assay [15] it was 10.1 µM (active).
In the case of `CNC(=O)ON=C(SC)C(=O)N(C)C`, the result in [1], in assay [2], in assay [18], in assay [3], in assay [5] and in assay [6] was inactive. Moreover, the result in assay [20], in assay [11], in [12], in [13], in [14] and in assay [15] was inactive. Besides, the result in assay [16] and in assay [17] was inactive.
Take `CCCCOC(=O)[C@@H](C)Oc1ccc(Oc2ccc(C#N)cc2F)cc1`: the outcome in assay [1], in assay [2], in assay [18], in assay [3], in assay [5] and in [6] was inactive. Also, the result in assay [7], in [20], in [9], in assay [10], in assay [19] and in assay [12] was inactive. Moreover, the outcome in [13], in [14], in assay [15], in [16] and in assay [17] was inactive.
